Measurements reported in PubChem BioAssay AID1159580 (chemical genetic matrix, 2015).
Where “and” joins values, the source holds several entries; their conditions need not be identical. Equal entries are not always repeated. In all, about 5,500 compounds went through this assay and about 2,000 (36%) were called active. Not shown: some 18% with an inconclusive outcome. No stated cut-off is given here; in the data, active means normalized growth mostly below about 0.91 (no sharp cut-off); inconclusive means no clear call, values can overlap the other calls; inactive means mostly above about 0.92. This is one part of the list.

Assay: chemical genetic growth profiling, strain panel (AID 1159580);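 further: tested at 20 µM; growth read once vehicle control cultures reached saturation at 30 °C; 1 = growth at the plate median or of vehicle wells; lower values mean less growth of the strain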
Conditions: growth OD

Measured: normalized growth

COc1cc(Cc2cnc(N)nc2N)cc(OC)c1OC
inactive: S. cerevisiae deletion strains, locus YJR075W, strain HOC1, active compounds read low 1.01 | S. cerevisiae deletion strains, locus YKL009W, strain mrt4, active compounds read low 1.04 | S. cerevisiae deletion strains, locus YKL068W, active compounds read low 0.986 | S. cerevisiae deletion strains, locus YKL085W, strain MDH1 (second series), active compounds read low 1.03 | S. cerevisiae deletion strains, locus YKL085W, strain MDH1, active compounds read low 1.03 | S. cerevisiae deletion strains, locus YKL160W, strain elf1, active compounds read low 1.01 | S. cerevisiae deletion strains, locus YKL190W, strain CNB1, active compounds read low 1.01 | S. cerevisiae deletion strains, locus YKR001C, strain vps1, active compounds read low 0.989 | S. cerevisiae deletion strains, locus YKR026C, strain gcn3, active compounds read low 1 | S. cerevisiae deletion strains, locus YKR091W, strain srl3, active compounds read low 1.01 | S. cerevisiae deletion strains, locus YLL001W, strain dnm1, active compounds read low 0.993 | S. cerevisiae deletion strains, locus YLL026W, active compounds read low 1.01 | S. cerevisiae deletion strains, locus YLL041C, strain sdh2, active compounds read low 1.01 | S. cerevisiae deletion strains, locus YLR027C, strain aat2, active compounds read low 1.01 | S. cerevisiae deletion strains, locus YLR039C, strain RIC1, active compounds read low 1.03 | S. cerevisiae deletion strains, locus YLR058C, strain SHM2, active compounds read low 1 | S. cerevisiae deletion strains, locus YLR102C, strain apc9, active compounds read low 0.994 | S. cerevisiae deletion strains, locus YLR113W, strain HOG1, active compounds read low 0.994 | S. cerevisiae deletion strains, locus YLR221C, strain rsa3, active compounds read low 0.998 | S. cerevisiae deletion strains, locus YLR258W, strain gsy2, active compounds read low 1.02 | S. cerevisiae deletion strains, locus YLR262C, strain YPT6 (second series), active compounds read low 1.01 | S. cerevisiae deletion strains, locus YLR262C, strain YPT6, active compounds read low 1.03 | S. cerevisiae deletion strains, locus YLR268W, strain sec22, active compounds read low 0.978 | S. cerevisiae deletion strains, locus YLR320W, strain mms22, active compounds read low 1.02 | S. cerevisiae deletion strains, locus YLR330W, strain CHS5, active compounds read low 1 | S. cerevisiae deletion strains, locus YLR342W, strain FKS1 (second series), active compounds read low 0.992 | S. cerevisiae deletion strains, locus YLR342W, strain FKS1, active compounds read low 1 | S. cerevisiae deletion strains, locus YLR357W, strain rsc2, active compounds read low 0.998 | S. cerevisiae deletion strains, locus YLR370C, strain arc18, active compounds read low 1.01 | S. cerevisiae deletion strains, locus YLR371W, strain rom2, active compounds read low 0.991 | S. cerevisiae deletion strains, locus YLR384C, strain iki3, active compounds read low 1.02 | S. cerevisiae deletion strains, locus YLR418C, strain cdc73, active compounds read low 0.961 | S. cerevisiae deletion strains, locus YML016C, strain PPZ1, active compounds read low 0.994 | S. cerevisiae deletion strains, locus YML032C, strain rad52, active compounds read low 0.981 | S. cerevisiae deletion strains, locus YML120C, strain ndi1, active compounds read low 1.02 | S. cerevisiae deletion strains, locus YML124C, strain tub3, active compounds read low 0.991 | S. cerevisiae deletion strains, locus YMR058W, strain fet3, active compounds read low 1 | S. cerevisiae deletion strains, locus YMR078C, strain ctf18, active compounds read low 0.987 | S. cerevisiae deletion strains, locus YMR125W, strain sto1, active compounds read low 1.04 | S. cerevisiae deletion strains, locus YMR129W, active compounds read low 1.01 | S. cerevisiae deletion strains, locus YMR205C, strain PFK2, active compounds read low 1.03 | S. cerevisiae deletion strains, locus YMR223W, strain ubp8, active compounds read low 1.01 | S. cerevisiae deletion strains, locus YMR231W, strain pep5, active compounds read low 1.02 | S. cerevisiae deletion strains, locus YMR263W, strain SAP30, active compounds read low 1 | S. cerevisiae deletion strains, locus YMR307W, strain GAS1, active compounds read low 1.03 and 1 | S. cerevisiae deletion strains, locus YNL067W, strain RPL9B, active compounds read low 1 | S. cerevisiae deletion strains, locus YNL071W, strain lat1, active compounds read low 1.01 | S. cerevisiae deletion strains, locus YNL128W, strain TEP1, active compounds read low 0.998 | S. cerevisiae deletion strains, locus YNL153C, strain GIM3, active compounds read low 0.991 | S. cerevisiae deletion strains, locus YNL175C, strain NOP13, active compounds read low 0.937 | S. cerevisiae deletion strains, locus YNL183C, strain NPR1, active compounds read low 0.934 | S. cerevisiae deletion strains, locus YNL197C, strain WHI3, active compounds read low 0.956 | S. cerevisiae deletion strains, locus YNL209W, strain ssb2, active compounds read low 1.01 | S. cerevisiae deletion strains, locus YNL224C, strain SQS1, active compounds read low 0.981 | S. cerevisiae deletion strains, locus YNL233W, strain BNI4, active compounds read low 1.01 | S. cerevisiae deletion strains, locus YNL248C, strain rpa49, active compounds read low 1.02 | S. cerevisiae deletion strains, locus YNL250W, strain rad50, active compounds read low 0.988 | S. cerevisiae deletion strains, locus YNL271C, strain bni1, active compounds read low 0.985 | S. cerevisiae deletion strains, locus YNL298W, strain CLA4, active compounds read low 0.985 | S. cerevisiae deletion strains, locus YNL307C, strain MCK1, active compounds read low 0.994 | S. cerevisiae deletion strains, locus YNL322C, strain KRE1 (second series), active compounds read low 1.03 | S. cerevisiae deletion strains, locus YNL322C, strain KRE1, active compounds read low 1 and 0.976 | S. cerevisiae deletion strains, locus YNR049C, strain mso1, active compounds read low 1.01 | S. cerevisiae deletion strains, locus YNR052C, strain pop2, active compounds read low 0.986 | S. cerevisiae deletion strains, locus YOL006C, strain TOP1, active compounds read low 0.954 | S. cerevisiae deletion strains, locus YOL012C, strain htz1 0.78 | S. cerevisiae deletion strains, locus YOL147C, strain pex11, active compounds read low 0.996 | S. cerevisiae deletion strains, locus YOR001W, strain rrp6, active compounds read low 1.01 | S. cerevisiae deletion strains, locus YOR061W, strain CKA2, active compounds read low 1 | S. cerevisiae deletion strains, locus YOR069W, strain VPS5, active compounds read low 0.993 | S. cerevisiae deletion strains, locus YOR070C, strain gyp1, active compounds read low 1.01 | S. cerevisiae deletion strains, locus YOR080W, strain dia2, active compounds read low 1.03 | S. cerevisiae deletion strains, locus YOR083W, strain WHI5 (second series), active compounds read low 0.975 | S. cerevisiae deletion strains, locus YOR083W, strain WHI5, active compounds read low 0.999 | S. cerevisiae deletion strains, locus YOR106W, strain vam3, active compounds read low 1.01 | S. cerevisiae deletion strains, locus YOR136W, strain idh2, active compounds read low 0.992 | S. cerevisiae deletion strains, locus YOR144C, strain elg1, active compounds read low 0.989 | S. cerevisiae deletion strains, locus YOR184W, strain ser1, active compounds read low 0.991 | S. cerevisiae deletion strains, locus YOR231W, strain MKK1, active compounds read low 0.993 | S. cerevisiae deletion strains, locus YOR265W, strain rbl2, active compounds read low 1.01 | S. cerevisiae deletion strains, locus YOR270C, strain vph1, active compounds read low 1 | S. cerevisiae deletion strains, locus YOR290C, strain snf2, active compounds read low 1.03 | S. cerevisiae deletion strains, locus YOR316C, strain cot1, active compounds read low 0.994 | S. cerevisiae deletion strains, locus YPL051W, strain arl3, active compounds read low 1 | S. cerevisiae deletion strains, locus YPL055C, strain LGE1, active compounds read low 1.05 and 1.01 | S. cerevisiae deletion strains, locus YPL078C, strain atp4, active compounds read low 1.01 | S. cerevisiae deletion strains, locus YPL106C, strain sse1, active compounds read low 1.04 | S. cerevisiae deletion strains, locus YPL240C, strain hsp82, active compounds read low 1.01 | S. cerevisiae deletion strains, locus YPL241C, strain CIN2, active compounds read low 1 | S. cerevisiae deletion strains, locus YPL256C, strain CLN2, active compounds read low 0.982 | S. cerevisiae deletion strains, locus YPR119W, strain clb2, active compounds read low 0.986 | S. cerevisiae deletion strains, locus YPR141C, strain kar3, active compounds read low 0.987 | S. cerevisiae deletion strains, locus YPR163C, strain tif3, active compounds read low 0.988 | S. cerevisiae deletion strains, locus YPR167C, strain met16, active compounds read low 0.985 | S. cerevisiae deletion strains, strain wtn01, active compounds read low 0.977 | S. cerevisiae strains, strain wild type, active compounds read low 1.01
